Experimental findings from PubChem BioAssay (EPA / NIEHS) are described below.

Calls of active or inactive are those of the source. Rule for the calls: active = hit-call score of the fitted dose curve at least 0.9, where 1 is the maximum; inactive = score below 0.9.

A word on the AC50: it is the concentration at which the activity in the assay is half-maximal.

Test [1] in a line: ATG_M_32_CIS: Attagene CIS-FACTORIAL HepG2 Assay for M32 Transcription Factor (Internal Marker) (AID 2282949).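 Note: background control marker of the multiplexed CIS panel rather than a real target.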 The following applies: HepG2 Attagene cis-factorial M32 reporter, mRNA; actives raise or lower the signal. Put shortly:
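Following 24 h chemical exposure of HepG2 cells transiently expressing cis-promoter reporter constructs, reporter transcript levels were determined by RT-PCR with fluorescent labelling and capillary electrophoresis, then fitted bidirectionally against DMSO.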

Test [2] is described as follows: ATG_M_06_CIS: Attagene CIS-FACTORIAL HepG2 Assay for M06 Transcription Factor (Internal Marker) (AID 2282950). The following applies: HepG2 Attagene CIS-FACTORIAL M06 internal marker reporter; actives raise or lower the signal. Put shortly: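 Internal background marker within multiplexed cis-reporter HepG2 system. Cells transiently transfected, dosed 24 h; reporter mRNA measured by RT-PCR, HpaI digestion and capillary electrophoresis. Bidirectional fit relative to DMSO.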

The target of test [3] is Hypoxia-inducible factor 1-alpha (Homo sapiens) (UniProt Q16665). The test can be described thus: ATG_HIF1a_CIS: Attagene CIS-FACTORIAL HepG2 Assay for human Hypoxia Inducible Factor 1 (HIF1A) (AID 2282951). The following applies: HepG2 Attagene cis-factorial HIF1a reporter transcription; actives raise or lower the signal. Put shortly:
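Measures endogenous transcription-factor activity through cis-regulated reporter mRNA in HepG2. Cells dosed 24 h; transcripts quantified by RT-PCR with 6-FAM-labelled products separated by capillary electrophoresis; DMSO serves as negative control.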

Test [4] deals with Hepatocyte nuclear factor 6 (Homo sapiens) (UniProt Q9UBC0). The test can be described thus: ATG_HNF6_CIS: Attagene CIS-FACTORIAL HepG2 Assay for human Hepatocyte Nuclear Factor 6 (HNF6) (AID 2282952). The following applies: HepG2 Attagene cis-factorial HNF6 reporter transcription; actives raise or lower the signal. The gist of the method:
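HepG2, transient MRTU transfection (cis promoters); 24 h chemical exposure; total RNA → oligo(dT) RT → PCR → 6-FAM labelling → HpaI cut → CE; bidirectional fit vs DMSO.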

The target of test [5] is Heat shock factor protein 1 (Homo sapiens) (UniProt Q00613). The test can be described thus: ATG_HSE_CIS: Attagene CIS-FACTORIAL HepG2 Assay for human Heat Shock Transcription Factor 1 (HSE) (AID 2282953). The following applies: HepG2 HSE cis-reporter, Attagene RNA transcription; actives raise or lower the signal. The gist of the method:
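HepG2 cells transfected with cis-promoter reporter units sensing endogenous transcription factor activity; reporter mRNA quantified 24 h post-dose by RT-PCR and capillary electrophoresis of 6-FAM-labelled products. Bidirectional fitting against DMSO.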

Test [6] in a line: ATG_MRE_CIS: Attagene CIS-FACTORIAL HepG2 Assay for human Metal Responsive Element (MRE) (AID 2282954). The following applies: HepG2 MRE cis-reporter transcription, Attagene multiplex; actives raise or lower the signal. The gist of the method:
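HepG2 cells transiently transfected with multiple cis-element reporter units measure endogenous MTF1-driven transcription. After 24 h compound exposure, reporter mRNA is quantified by RT-PCR with 6-FAM labelling, HpaI digestion and capillary electrophoresis; bidirectional fits versus DMSO.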

Test [7] in a line: ATG_PBREM_CIS: Attagene CIS-FACTORIAL HepG2 Assay for human Phenobarbital-responsive Enhancer Module (PBREM) (AID 2282955). The following applies: HepG2 PBREM cis-reporter, Attagene multiplexed transcription; actives raise or lower the signal. Put shortly: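 Fluorescence of labelled reporter cDNA fragments, resolved by capillary electrophoresis, gives mRNA induction in transfected HepG2 cells treated for 24 h; DMSO serves as negative control and baseline.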

In test [8] the target is Paired box protein Pax-6 (Homo sapiens) (UniProt P26367). The test can be described thus: ATG_Pax6_CIS: Attagene CIS-FACTORIAL HepG2 Assay for human Paired Box 6 (PAX6) (AID 2282956). The following applies: HepG2 CIS-FACTORIAL PAX6 reporter transcription, RNA readout; actives raise or lower the signal. The gist of the method: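 After twenty-four hours of chemical exposure, transfected HepG2 cells are harvested for RNA. Cis-promoter reporter transcripts are amplified, fluorescently labelled and sized by capillary electrophoresis, with gain and loss of signal scored against DMSO.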
Sequence of Paired box protein Pax-6 (Homo sapiens) (P26367 whole entry, looked up): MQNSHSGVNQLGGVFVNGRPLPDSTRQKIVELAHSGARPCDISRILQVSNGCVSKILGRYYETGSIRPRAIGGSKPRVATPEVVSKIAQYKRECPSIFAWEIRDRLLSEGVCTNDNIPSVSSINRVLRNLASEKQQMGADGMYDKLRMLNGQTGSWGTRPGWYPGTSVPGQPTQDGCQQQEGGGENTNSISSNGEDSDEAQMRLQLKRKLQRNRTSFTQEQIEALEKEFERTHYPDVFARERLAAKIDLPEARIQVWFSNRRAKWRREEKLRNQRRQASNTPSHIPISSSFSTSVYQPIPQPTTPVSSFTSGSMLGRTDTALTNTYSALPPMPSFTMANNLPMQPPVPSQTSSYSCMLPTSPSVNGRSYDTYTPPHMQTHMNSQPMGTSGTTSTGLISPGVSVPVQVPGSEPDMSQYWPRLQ

The nature of test [9]: ATG_PXRE_CIS: Attagene CIS-FACTORIAL HepG2 Assay for human Pregnane X Receptor Element (PXRE) (AID 2282957). The following applies: HepG2 Attagene CIS-FACTORIAL PXRE reporter, mRNA; actives raise or lower the signal. Put shortly:
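Transfect HepG2 with MRTUs (cis promoter elements); dose chemical, incubate 24 h; isolate RNA, RT with oligo(dT), PCR, 6-FAM label, HpaI cut, CE. Gain/loss fit vs DMSO.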

The nature of test [10]: ATG_PPRE_CIS: Attagene CIS-FACTORIAL HepG2 Assay for human Peroxisome Proliferator-activated Response Element (PPRE) (AID 2282958). The following applies: HepG2 PPRE cis-element reporter, Attagene transcription factor profiling; actives raise or lower the signal. The gist of the method: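 Cells are first transfected transiently with the multiplexed reporter library, then dosed for 24 h. Total RNA is reverse-transcribed, amplified, fluorescently end-labeled and HpaI-cut before capillary electrophoresis; activity is fitted bidirectionally against DMSO controls.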

A short description of test [11]: ATG_RORE_CIS: Attagene CIS-FACTORIAL HepG2 Assay for human RAR-related Orphan Receptor Element (RORE) (AID 2282959). The following applies: HepG2 Attagene cis-factorial RORE reporter, mRNA; actives raise or lower the signal. Put shortly:
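Cells were HepG2 carrying transfected cis-regulated reporter constructs, dosed for 24 hours. Total RNA was reverse-transcribed and reporter cDNA amplified, fluorescently labeled and sized by capillary electrophoresis. Activity was fitted bidirectionally relative to DMSO.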

A short description of test [12]: ATG_Sox_CIS: Attagene CIS-FACTORIAL HepG2 Assay for human SRY-box transcription factor (SOX) (AID 2282960). The following applies: HepG2 Attagene cis-factorial SOX reporter, mRNA; actives raise or lower the signal. The gist of the method: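 Transient MRTU transfection of HepG2; 24 h compound incubation; TriZol RNA, oligo(dT) RT, PCR, 6-FAM primer extension, HpaI cut, CE. Bidirectional fit, DMSO = baseline.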

Test [13] addresses Transcription factor Sp1 (Homo sapiens) (UniProt P08047). The test can be described thus: ATG_Sp1_CIS: Attagene CIS-FACTORIAL HepG2 Assay for human Specificity Protein 1 (Sp1) (AID 2282961). The following applies: HepG2 Sp1 cis-reporter transcription, actives raise or lower the signal. Put shortly: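 Endogenous Sp1 activity was gauged in human liver HepG2 cells bearing transfected reporter units under a cis-regulating promoter. After 24 h dosing, reporter mRNA was quantified by RT-PCR with capillary electrophoresis, and activity fitted bidirectionally versus DMSO.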

A short description of test [14]: ATG_SREBP_CIS: Attagene CIS-FACTORIAL HepG2 Assay for human Sterol Regulatory Element Binding (SREBP) (AID 2282962). The following applies: HepG2 Attagene cis-factorial SREBP reporter, mRNA; actives raise or lower the signal. The gist of the method:
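Twenty-four hours after chemical dosing of transfected HepG2 cultures, reporter RNA was converted to cDNA, amplified, end-labelled with 6-FAM and resolved by capillary electrophoresis. Responses were fitted relative to DMSO.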

Test [15] concerns the target Signal transducer and activator of transcription 3 (Homo sapiens) (UniProt P40763). The test can be described thus: ATG_STAT3_CIS: Attagene CIS-FACTORIAL HepG2 Assay for human Signal Transducer and Activator of Transcription 3 (STAT3) (AID 2282963). The following applies: HepG2, Attagene cis-factorial STAT3 reporter transcription; actives raise or lower the signal. The gist of the method: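 HepG2 cells transiently transfected with cis-element-driven multiple reporter transcription units; after 24 h chemical exposure, reporter mRNA measured by RT-PCR, 6-FAM primer-extension labelling, HpaI digestion and capillary electrophoresis. Bidirectional fitting versus DMSO baseline.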

The nature of test [16]: ATG_TA_CIS: Attagene CIS-FACTORIAL HepG2 Assay for human TA Basal Promoter (AID 2282964). The following applies: HepG2 Attagene CIS-factorial TA basal promoter reporter; actives raise or lower the signal. The gist of the method: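 HepG2 cells transiently transfected with multiple reporter units under cis promoter elements, reporting endogenous transcription factor activity; this endpoint tracks the TA basal promoter as background control. Reporter mRNA after 24 h dosing measured by RT-PCR/capillary electrophoresis; bidirectional fits versus DMSO.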

Test [17] in a line: ATG_TCF_b_cat_CIS: Attagene CIS-FACTORIAL HepG2 Assay for human T-Cell-Factor with beta-catenin (TCF/b-cat) (AID 2282965). The following applies: HepG2 TCF/beta-catenin cis-reporter transcription, actives raise or lower the signal. The gist of the method: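 Using capillary electrophoresis as the read-out, labelled reporter cDNA fragments from transiently transfected HepG2 were sized and quantified. Exposure lasted 24 hours; activity in either direction was referenced to DMSO.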

Test [18] in a line: ATG_TAL_CIS: Attagene CIS-FACTORIAL HepG2 Assay for human TAL Basal Promoter (AID 2282966).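 Note: background control endpoint measuring basal TAL promoter reporter mRNA not a specific factor.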 The following applies: HepG2 Attagene cis-factorial TAL promoter reporter; actives raise or lower the signal. Put shortly:
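Fluorescence of labelled reporter cDNA fragments, resolved by capillary electrophoresis, gave the readout. Human HepG2 liver cells carried transiently transfected cis-element reporter units and were treated for 24 hours; activity was fitted bidirectionally against DMSO.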

Test [19] is described as follows: ATG_TGFb_CIS: Attagene CIS-FACTORIAL HepG2 Assay for human Transforming Growth Factor (TGF) (AID 2282967). The following applies: HepG2 Attagene CIS TGFb reporter, mRNA transcription; actives raise or lower the signal. The gist of the method:
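HepG2 cells transiently transfected with cis-promoter-driven multiple reporter units measure endogenous TF activity; reporter mRNA quantified at 24 h by RT-PCR, FAM labeling, HpaI digestion and capillary electrophoresis. Bidirectional fit vs DMSO.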

Test [20] in a line: ATG_VDRE_CIS: Attagene CIS-FACTORIAL HepG2 Assay for human Vitamin D Receptor Element (VDRE) (AID 2282968). The following applies: HepG2 VDRE cis-reporter transcription, actives raise or lower the signal. Put shortly:
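HepG2 cells transiently transfected with cis-element reporter units, dosed 24 h; reporter mRNA measured by RT-PCR, 6-FAM labeling, HpaI digestion and capillary electrophoresis. Activity fitted bidirectionally against DMSO baseline.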

Sequence of Heat shock factor protein 1 (Homo sapiens) (Q00613 whole entry, looked up): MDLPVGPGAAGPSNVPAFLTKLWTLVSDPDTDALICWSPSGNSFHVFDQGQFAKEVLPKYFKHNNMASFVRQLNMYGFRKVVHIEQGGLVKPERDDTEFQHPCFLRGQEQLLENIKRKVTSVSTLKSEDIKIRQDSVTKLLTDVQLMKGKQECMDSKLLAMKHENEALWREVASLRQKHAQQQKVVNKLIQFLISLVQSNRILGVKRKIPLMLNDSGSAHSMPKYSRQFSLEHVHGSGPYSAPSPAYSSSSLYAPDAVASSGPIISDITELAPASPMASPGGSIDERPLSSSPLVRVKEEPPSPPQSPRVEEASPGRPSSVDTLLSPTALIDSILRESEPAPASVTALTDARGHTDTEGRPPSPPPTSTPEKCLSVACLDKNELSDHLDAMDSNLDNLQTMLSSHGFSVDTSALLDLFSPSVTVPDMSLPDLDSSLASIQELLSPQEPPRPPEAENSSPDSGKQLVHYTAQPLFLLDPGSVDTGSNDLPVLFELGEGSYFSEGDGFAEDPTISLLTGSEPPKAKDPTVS
Sequence of Signal transducer and activator of transcription 3 (Homo sapiens) (P40763 whole entry, looked up): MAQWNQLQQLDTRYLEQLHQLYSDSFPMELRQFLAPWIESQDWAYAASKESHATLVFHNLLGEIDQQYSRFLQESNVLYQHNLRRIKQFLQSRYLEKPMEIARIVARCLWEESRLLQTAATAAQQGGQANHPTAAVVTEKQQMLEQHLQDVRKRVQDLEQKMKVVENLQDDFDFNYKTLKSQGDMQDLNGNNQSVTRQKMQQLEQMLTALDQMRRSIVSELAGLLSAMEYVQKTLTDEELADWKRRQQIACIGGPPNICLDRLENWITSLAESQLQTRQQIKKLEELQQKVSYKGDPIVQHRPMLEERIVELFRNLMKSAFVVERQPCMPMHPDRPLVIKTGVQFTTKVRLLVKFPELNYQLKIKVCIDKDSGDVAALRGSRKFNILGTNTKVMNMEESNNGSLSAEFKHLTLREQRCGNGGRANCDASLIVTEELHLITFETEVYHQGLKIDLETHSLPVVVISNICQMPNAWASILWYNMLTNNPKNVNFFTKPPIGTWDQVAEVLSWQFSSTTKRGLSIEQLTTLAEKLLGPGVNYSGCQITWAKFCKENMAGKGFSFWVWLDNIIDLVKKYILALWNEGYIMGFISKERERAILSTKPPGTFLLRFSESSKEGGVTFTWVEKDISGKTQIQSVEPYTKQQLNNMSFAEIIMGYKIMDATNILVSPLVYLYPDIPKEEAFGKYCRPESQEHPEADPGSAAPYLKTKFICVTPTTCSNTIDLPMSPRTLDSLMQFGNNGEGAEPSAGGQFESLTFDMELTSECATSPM
Sequence of Hypoxia-inducible factor 1-alpha (Homo sapiens) (Q16665 whole entry, looked up): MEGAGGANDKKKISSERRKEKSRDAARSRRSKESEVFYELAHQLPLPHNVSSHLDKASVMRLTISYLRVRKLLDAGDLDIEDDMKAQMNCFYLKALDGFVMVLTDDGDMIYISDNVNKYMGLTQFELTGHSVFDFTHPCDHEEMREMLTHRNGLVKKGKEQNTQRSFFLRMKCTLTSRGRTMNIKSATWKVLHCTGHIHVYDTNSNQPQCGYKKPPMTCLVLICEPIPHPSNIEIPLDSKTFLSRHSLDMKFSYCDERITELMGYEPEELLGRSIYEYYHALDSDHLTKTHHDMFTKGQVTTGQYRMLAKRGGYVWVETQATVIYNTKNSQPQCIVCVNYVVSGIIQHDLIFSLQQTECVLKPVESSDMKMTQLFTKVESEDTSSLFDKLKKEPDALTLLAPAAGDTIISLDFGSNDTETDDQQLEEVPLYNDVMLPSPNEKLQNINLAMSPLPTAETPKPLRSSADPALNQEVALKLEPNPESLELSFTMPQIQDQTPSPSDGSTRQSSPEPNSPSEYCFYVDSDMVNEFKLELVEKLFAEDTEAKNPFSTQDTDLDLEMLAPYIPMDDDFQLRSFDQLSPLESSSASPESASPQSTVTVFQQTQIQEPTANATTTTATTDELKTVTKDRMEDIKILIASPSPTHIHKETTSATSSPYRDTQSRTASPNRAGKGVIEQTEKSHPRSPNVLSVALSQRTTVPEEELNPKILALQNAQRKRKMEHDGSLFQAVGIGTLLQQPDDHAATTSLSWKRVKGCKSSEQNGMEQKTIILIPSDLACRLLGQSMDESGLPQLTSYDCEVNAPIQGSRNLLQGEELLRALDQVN
Sequence of Transcription factor Sp1 (Homo sapiens) (P08047 whole entry, looked up): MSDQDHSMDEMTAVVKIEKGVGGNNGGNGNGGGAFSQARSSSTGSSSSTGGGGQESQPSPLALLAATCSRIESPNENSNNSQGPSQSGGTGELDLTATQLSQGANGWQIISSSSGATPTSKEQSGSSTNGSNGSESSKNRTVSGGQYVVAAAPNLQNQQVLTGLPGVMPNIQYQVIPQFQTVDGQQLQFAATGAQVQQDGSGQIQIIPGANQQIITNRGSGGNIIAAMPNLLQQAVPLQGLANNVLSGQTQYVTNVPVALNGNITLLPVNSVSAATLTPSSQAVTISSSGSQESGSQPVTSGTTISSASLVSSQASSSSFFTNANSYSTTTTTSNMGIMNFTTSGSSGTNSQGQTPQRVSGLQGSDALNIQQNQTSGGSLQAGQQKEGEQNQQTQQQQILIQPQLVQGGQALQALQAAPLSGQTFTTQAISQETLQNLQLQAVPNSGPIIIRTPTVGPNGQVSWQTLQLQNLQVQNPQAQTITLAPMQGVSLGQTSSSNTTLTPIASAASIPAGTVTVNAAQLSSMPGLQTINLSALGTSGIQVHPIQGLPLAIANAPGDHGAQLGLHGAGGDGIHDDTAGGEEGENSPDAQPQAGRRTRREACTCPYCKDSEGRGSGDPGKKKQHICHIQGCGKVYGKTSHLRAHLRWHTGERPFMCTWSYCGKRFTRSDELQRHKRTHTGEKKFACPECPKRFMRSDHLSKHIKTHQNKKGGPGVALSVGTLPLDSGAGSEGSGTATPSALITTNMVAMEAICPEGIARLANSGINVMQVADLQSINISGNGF
Sequence of Hepatocyte nuclear factor 6 (Homo sapiens) (Q9UBC0 whole entry, looked up): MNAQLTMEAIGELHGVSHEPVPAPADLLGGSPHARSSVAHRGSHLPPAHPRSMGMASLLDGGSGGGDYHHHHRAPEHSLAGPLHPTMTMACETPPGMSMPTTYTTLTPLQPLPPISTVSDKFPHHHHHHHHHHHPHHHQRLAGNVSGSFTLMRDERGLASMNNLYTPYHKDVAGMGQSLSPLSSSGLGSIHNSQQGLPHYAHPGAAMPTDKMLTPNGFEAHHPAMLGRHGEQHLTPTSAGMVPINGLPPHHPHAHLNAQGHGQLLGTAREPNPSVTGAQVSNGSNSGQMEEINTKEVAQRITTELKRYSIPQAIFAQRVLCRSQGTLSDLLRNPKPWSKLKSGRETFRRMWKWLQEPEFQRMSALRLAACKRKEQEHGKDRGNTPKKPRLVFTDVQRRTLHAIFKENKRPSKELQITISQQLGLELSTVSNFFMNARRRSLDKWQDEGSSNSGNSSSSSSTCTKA

`CCCCCCOC(=O)c1ccc(O)cc1`: the call in test [1], in test [2], in test [3], in test [12], in [15] and in test [16] was inactive. Besides, the compound was classed as inactive in [17] and in test [18]. Besides, the AC50 was 52.7 µM (active) in [4]; 60.8 µM (active) in test [5]; 59.6 µM (active) in [6]; 29.8 µM (active) in [7]; 53.7 µM (active) in test [8]; 13 µM (active) in test [9]. Also, the AC50 in test [10] is 22.9 µM (active); in test [11] it was 51.2 µM (active); in test [13] it was 37.1 µM (active); in [14], 33.4 µM (active); in [19], 50.8 µM (active); in [20], 49.9 µM (active).
As to `O=C(O)c1cccc(C(=O)O)n1`, the compound was called inactive in test [1], in [2], in test [3], in test [4], in test [5] and in test [6]. Further, the result in test [7], in test [8], in [9], in test [10], in test [11] and in test [12] was inactive. The result in [13], in test [14], in [15], in test [16], in test [17] and in test [18] was inactive. The compound was classed as inactive in [19] and in [20].
Regarding `C[C@]12CC[C@@H]3c4ccc(O)cc4CC[C@H]3[C@@H]1CC[C@@H]2OC(=O)CCC1CCCC1`, the AC50 in test [1] is 164 µM (active); in test [4], 125 µM (active); in [9], 3.89 µM (active); in [10], 100 µM (active); in [12], 163 µM (active). Also, the compound was called inactive in test [2], in test [3], in [5], in [6], in test [7] and in [8]. The compound was called inactive in test [11], in [13], in test [14], in [15], in [16] and in test [17]. Also, the compound was classed as inactive in [18], in test [19] and in test [20].
